In PubChem BioAssay AID687028 (Broad Institute, 2013):
The campaign covered roughly 1,400 compounds. About 55 (4%) were called active. How the calls were made is not given here. Not all results are given here. Results with a measured potency or affinity are listed apart.

Assay: viability loss in A549 cells – cell-based, plate reader, cherry-pick samples, cytotoxicity control, dose response (AID 687028);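 further: cells incubated with compound for three days before reading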
Conditions: series mostly up to 19.5 µM; activity change, negative = toxicity: at the top concentration

| SMILES | activity change, negative = toxicity |
| --- | --- |
| COc1ccccc1CN1[C@H](CO)[C@H]2c3ccccc3N(C(=O)c3ccncc3)C[C@H]21 | 1.88% [at 21 µM] (inactive) |
| COc1ccc(C)cc1N(CC(=O)Nc1ccc(S(=O)(=O)N2CCOCC2)cc1)S(C)(=O)=O | 2.83% (inactive) |
| CCOc1ccc(C(=O)Nc2ccc(CN3CCOCC3)cc2)cc1Br | 0.645% (inactive) |
| CCn1c(=O)n(CC)c2cc(N3CCCC3)c(NC(=O)c3ccc(C)cc3)cc21 | 4.36% (inactive) |
| Cc1ccccc1S(=O)(=O)N1C[C@@H](O)COC[C@@H]2O[C@H](CC(=O)N3CCCCC3)CC[C@H]21 | 2.8% (inactive) |
| C[C@@H]1CN([C@@H](C)CO)C(=O)Cc2cc(NS(=O)(=O)c3cn(C)cn3)ccc2O[C@H]1CN(C)Cc1ccc(C(=O)Nc2ccccc2N)cc1 | 14.2% (inactive) |
| CCCNC(=O)N1[C@H](CO)[C@@H](c2ccccc2)C12CN(C(=O)C1CCCCC1)C2 | 4.98% [at 21 µM] (inactive) |
| O=C(CN1CCN(c2cccc(C(F)(F)F)c2)CC1)N(C1CCCC1)C1CCS(=O)(=O)C1 (stereo unspecified) | -6.02% (inactive) |
| Cc1cc(OCC(=O)NC(Cc2ccc(Cl)cc2)C(=O)O)c2c(C)c(C)c(=O)oc2c1 (stereo unspecified) | 1.6% (inactive) |
| CCc1nc(SCc2ccccc2C)n[nH]1 | 3.95% (inactive) |
| Cc1ccc(CCN2CC(C(=O)NCCc3ccccc3)CC2=O)cc1 (stereo unspecified) | -1.28% (inactive) |
| Cc1noc(C)c1S(=O)(=O)Nc1cccc2c1O[C@H](CN(C)C(=O)NC(C)C)[C@H](C)CN([C@@H](C)CO)C2=O | 5.39% (inactive) |
| CC(C)C[C@@H](COc1ccccc1)N1CCN(Cc2ccccc2)CCC1=O | -4.31% (inactive) |
| C[C@H](CO)N1C[C@H](C)[C@@H](CN(C)C(=O)Nc2ccc(C(F)(F)F)cc2)OCCCC[C@H](C)Oc2ccc(NS(=O)(=O)c3cccs3)cc2C1=O | -23% (inactive) |
| COc1ccc(S(=O)(=O)Nc2ccc3c(c2)C(=O)N([C@@H](C)CO)C[C@H](C)[C@@H](CN(C)C(=O)Nc2ccc(C(F)(F)F)cc2)OCCCC[C@H](C)O3)cc1 | 8.07% (inactive) |
| C[C@H](CO)N1C[C@H](C)[C@@H](CN(C)C(=O)Nc2ccc(C(F)(F)F)cc2)OCCCC[C@H](C)Oc2ccc(NS(=O)(=O)c3ccc(F)cc3)cc2C1=O | 9.95% (inactive) |
| COc1ccc(NC(=O)N(C)C[C@H]2OCCCC[C@@H](C)Oc3ccc(NS(C)(=O)=O)cc3C(=O)N([C@H](C)CO)C[C@H]2C)cc1 | 4.29% (inactive) |
| COc1cccc(CNC(=O)[C@H]2[C@H](CO)[C@H]3Cn4c(ccc(-c5ccncc5)c4=O)[C@H]3N2C)c1 | -0.01% (inactive) |
| N#C[C@H]1[C@@H](c2ccc(C3=CCCCC3)cc2)[C@@H](CO)N1S(=O)(=O)c1cccc(F)c1 | 2.88% (inactive) |
| CCOc1ccc(NC(=O)CN(C)C(=O)c2ccccc2OCc2c(C)noc2C)cc1OCC | -0.912% (inactive) |
| COc1ccc(N2CCN(c3cc(C(=O)NC4CCCCC4)ncn3)CC2)cc1OC | 4.44% (inactive) |
| CC(C)(C)OC(=O)N[C@H]1C=C[C@@H](CC(=O)OCC(F)(F)F)C1 | 2.97% (inactive) |
| CCN(CC)c1ccc2cc(C(=O)NCc3ccc(F)cc3)c(=N)oc2c1 | -2.33% (inactive) |
| CC(=O)OCCCN(C)CC/C=C1/c2ccccc2CSc2ccccc21 | 1.09% (inactive) |
| CC(C)Oc1ccc(S(=O)(=O)N2CCOCC2)cc1NC(=O)Cc1ccsc1 | -1.5% (inactive) |
| Cc1ccccc1CN1CCN(CC(=O)NC(C)c2ccccc2)CC1 (stereo unspecified) | 8.03% (inactive) |
